Legend:
Assay in all cases: log2 ratio of Biotin-Ahx-Ub-VS probe labelling (fragment/DMSO); higher = less target engagement (more negative = stronger competition), active = hit call of the paper (q ≤ 0.05, log2 ratio ≤ -1)
Conditions in all cases: compound concentration: 200 uM; treatment time: 3 h
ALG13 = molecular target: T1, ALG13 (UniProt Q9NP73)
T1 sequence (whole entry): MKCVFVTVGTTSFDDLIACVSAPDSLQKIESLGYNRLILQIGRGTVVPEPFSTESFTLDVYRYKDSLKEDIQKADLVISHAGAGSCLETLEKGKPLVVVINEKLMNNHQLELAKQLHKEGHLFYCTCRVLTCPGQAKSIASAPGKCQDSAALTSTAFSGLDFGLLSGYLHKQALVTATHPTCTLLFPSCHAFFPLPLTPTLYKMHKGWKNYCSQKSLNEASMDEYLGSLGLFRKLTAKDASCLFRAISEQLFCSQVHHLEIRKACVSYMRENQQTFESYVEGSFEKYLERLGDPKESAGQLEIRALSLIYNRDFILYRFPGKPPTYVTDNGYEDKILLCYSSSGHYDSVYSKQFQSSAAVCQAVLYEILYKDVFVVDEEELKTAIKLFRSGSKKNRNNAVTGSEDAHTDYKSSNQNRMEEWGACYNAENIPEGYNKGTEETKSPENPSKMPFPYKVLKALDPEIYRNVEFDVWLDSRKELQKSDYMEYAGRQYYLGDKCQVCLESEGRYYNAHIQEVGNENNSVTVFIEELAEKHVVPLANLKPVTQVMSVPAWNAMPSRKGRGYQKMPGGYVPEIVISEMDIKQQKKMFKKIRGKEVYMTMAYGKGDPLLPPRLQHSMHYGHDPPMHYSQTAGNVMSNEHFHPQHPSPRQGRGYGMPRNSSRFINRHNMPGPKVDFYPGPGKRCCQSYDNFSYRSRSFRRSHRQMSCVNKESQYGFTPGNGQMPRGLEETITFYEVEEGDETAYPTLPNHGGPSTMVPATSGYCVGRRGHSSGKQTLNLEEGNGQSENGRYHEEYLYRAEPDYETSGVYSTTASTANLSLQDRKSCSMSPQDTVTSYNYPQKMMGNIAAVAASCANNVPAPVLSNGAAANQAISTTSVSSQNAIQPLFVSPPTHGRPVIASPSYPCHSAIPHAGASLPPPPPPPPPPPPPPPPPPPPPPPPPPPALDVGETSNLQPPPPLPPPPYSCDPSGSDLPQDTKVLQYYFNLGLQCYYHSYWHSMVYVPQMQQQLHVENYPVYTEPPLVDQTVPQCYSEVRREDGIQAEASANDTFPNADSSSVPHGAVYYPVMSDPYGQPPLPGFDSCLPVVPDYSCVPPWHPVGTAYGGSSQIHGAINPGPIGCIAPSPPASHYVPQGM
Outline: (§1)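 Lysate from HEK293T cells, 495 µg per sample in Tris/CHAPS/IGEPAL buffer with protease inhibitors, was treated for 3 h in triplicate with fragment at 200 µM or vehicle. Biotin-Ahx-Ub-VS was next added at 0.5 µM final for 1 h. The labelled DUBs were enriched with NeutrAvidin, digested with LysC and trypsin, and run by diaPASEF LC-MS/MS, with values given as average log2 fragment/vehicle ratios by unpaired t-test on global-median-normalised Spectronaut quantities of proteins with ≥2 unique peptides.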

ATXN3 = ATXN3 (UniProt P54252)
Outline: as §1

BAP1 = molecular target: T2, BAP1 (UniProt Q92560)
T2 sequence (whole entry): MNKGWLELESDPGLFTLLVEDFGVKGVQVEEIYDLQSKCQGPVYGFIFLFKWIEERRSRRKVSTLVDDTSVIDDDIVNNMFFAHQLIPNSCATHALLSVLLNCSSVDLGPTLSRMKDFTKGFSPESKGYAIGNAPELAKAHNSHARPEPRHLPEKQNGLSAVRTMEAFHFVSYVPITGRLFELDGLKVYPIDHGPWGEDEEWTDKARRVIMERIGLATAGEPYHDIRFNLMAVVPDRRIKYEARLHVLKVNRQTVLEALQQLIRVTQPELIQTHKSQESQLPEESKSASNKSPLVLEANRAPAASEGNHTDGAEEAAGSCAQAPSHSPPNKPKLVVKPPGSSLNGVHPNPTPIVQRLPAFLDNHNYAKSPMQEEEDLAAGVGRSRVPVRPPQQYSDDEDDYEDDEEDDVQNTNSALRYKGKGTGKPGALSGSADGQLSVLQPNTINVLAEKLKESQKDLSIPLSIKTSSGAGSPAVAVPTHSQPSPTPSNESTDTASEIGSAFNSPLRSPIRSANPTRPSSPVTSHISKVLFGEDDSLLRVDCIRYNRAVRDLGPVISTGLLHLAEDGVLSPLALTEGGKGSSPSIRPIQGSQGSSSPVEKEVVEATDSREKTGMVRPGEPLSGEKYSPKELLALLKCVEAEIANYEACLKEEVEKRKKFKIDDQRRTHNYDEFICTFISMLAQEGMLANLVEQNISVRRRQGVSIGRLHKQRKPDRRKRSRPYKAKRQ
Outline: as §1

EIF3F = EIF3F (UniProt O00303)
Outline: as §1

EIF3H = EIF3H (UniProt O15372)
Outline: as §1

FAM105A = molecular target: T3, FAM105A (UniProt Q9NUU6)
T3 sequence (whole entry): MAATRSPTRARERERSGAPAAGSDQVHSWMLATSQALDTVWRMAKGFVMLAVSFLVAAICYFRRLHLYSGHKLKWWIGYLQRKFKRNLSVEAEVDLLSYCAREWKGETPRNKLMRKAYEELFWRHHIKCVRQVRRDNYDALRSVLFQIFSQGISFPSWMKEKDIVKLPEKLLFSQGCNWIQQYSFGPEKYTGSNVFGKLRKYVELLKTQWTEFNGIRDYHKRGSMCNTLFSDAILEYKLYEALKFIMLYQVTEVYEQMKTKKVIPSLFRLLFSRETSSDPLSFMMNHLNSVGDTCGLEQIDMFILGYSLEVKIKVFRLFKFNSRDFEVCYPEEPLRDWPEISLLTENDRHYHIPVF
Outline: as §1

OTUB1 = OTUB1 (UniProt Q96FW1)
Outline: as §1

OTUD4 = molecular target: T4, OTUD4 (UniProt Q01804)
T4 sequence (whole entry): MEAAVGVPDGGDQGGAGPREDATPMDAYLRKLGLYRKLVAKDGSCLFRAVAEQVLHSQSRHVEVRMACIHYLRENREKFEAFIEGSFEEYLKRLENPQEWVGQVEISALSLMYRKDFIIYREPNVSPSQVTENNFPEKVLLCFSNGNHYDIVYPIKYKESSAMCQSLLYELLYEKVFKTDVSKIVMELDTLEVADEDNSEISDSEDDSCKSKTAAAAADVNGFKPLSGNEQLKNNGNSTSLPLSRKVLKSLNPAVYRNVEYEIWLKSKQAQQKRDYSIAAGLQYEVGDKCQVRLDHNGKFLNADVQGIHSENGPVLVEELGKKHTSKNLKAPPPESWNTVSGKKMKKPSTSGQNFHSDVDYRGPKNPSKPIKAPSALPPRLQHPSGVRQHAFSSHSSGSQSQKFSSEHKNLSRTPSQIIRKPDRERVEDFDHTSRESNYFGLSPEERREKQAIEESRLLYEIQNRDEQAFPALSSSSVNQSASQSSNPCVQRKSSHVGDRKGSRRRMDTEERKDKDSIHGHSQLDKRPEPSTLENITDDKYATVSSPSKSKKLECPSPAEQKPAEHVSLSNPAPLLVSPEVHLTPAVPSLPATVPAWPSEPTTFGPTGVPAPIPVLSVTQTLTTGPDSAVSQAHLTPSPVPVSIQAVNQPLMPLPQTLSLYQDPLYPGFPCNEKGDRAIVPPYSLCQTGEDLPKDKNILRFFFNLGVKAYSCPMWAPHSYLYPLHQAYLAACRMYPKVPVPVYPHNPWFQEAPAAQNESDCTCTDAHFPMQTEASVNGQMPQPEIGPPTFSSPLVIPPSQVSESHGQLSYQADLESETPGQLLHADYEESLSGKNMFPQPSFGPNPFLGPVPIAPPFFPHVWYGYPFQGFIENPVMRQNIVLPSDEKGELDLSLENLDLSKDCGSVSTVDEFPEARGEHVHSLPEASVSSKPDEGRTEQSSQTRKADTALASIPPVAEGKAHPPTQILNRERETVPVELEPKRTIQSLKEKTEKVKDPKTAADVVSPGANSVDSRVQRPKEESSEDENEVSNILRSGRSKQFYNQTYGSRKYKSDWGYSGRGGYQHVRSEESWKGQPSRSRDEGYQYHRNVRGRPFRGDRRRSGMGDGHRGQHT
Outline: as §1

OTUD5 = molecular target: T5, OTUD5 (UniProt Q96G74)
T5 sequence (whole entry): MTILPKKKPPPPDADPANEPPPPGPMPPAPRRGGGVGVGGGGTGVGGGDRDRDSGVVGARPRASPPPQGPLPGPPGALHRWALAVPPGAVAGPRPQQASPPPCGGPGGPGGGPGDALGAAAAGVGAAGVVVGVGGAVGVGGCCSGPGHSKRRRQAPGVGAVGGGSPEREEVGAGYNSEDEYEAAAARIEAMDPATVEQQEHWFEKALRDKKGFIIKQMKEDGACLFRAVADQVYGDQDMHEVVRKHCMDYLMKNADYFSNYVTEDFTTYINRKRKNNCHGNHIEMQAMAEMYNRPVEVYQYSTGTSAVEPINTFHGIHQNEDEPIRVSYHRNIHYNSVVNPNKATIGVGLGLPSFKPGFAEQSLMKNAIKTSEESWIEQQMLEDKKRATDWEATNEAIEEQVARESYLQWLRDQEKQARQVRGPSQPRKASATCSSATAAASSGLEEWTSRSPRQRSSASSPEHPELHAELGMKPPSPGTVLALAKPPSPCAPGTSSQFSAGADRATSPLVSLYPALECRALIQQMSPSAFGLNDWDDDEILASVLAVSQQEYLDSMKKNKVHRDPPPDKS
Outline: as §1

Measured: log2 ratio of Biotin-Ahx-Ub-VS probe labelling

Sequence of EIF3H (O15372 whole entry): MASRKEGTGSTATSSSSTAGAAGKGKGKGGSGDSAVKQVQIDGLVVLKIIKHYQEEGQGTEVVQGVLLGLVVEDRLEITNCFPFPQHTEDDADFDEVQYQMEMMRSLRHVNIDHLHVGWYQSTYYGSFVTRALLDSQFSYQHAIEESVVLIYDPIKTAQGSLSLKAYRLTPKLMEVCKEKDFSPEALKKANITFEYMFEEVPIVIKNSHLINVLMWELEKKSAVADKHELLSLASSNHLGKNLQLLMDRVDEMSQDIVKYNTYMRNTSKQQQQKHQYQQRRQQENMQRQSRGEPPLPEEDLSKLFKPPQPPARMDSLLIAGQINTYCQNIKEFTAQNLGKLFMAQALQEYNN
Sequence of OTUB1 (Q96FW1 whole entry): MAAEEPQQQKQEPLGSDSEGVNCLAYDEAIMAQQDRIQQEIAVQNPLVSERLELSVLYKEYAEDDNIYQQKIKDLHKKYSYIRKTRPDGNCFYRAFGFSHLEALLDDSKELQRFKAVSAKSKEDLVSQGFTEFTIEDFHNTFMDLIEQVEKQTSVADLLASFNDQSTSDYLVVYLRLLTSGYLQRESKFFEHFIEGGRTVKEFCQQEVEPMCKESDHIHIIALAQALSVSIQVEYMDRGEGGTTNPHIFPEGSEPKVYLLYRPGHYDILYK
Sequence of EIF3F (O00303 whole entry): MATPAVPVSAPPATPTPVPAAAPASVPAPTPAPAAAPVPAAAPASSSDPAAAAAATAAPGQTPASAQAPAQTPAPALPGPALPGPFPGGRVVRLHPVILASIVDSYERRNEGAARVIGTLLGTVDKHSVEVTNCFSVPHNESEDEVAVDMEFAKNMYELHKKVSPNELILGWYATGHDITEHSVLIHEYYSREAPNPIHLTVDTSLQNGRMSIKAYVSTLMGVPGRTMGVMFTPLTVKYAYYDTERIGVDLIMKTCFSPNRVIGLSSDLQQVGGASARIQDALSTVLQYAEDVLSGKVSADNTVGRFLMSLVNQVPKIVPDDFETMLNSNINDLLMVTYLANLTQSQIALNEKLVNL
Sequence of ATXN3 (P54252 whole entry): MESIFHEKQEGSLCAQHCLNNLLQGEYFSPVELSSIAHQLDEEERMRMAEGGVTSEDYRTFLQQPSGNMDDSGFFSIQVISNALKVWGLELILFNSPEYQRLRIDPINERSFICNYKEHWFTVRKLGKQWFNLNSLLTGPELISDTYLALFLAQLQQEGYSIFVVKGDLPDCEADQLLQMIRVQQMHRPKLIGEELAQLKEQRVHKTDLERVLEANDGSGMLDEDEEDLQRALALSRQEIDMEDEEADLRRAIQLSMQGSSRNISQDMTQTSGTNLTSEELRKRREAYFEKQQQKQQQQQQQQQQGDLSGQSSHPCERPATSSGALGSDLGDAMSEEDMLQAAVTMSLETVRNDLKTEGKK

COc1cc(Cl)c(C)cc1NC(=O)CCl
active: BAP1 -2.01
inactive: ALG13 -0.216 | ATXN3 -0.37 | EIF3F 0.0292 | EIF3H -0.06 | FAM105A 0.159 | OTUB1 -0.0736 | OTUD4 -0.51 | OTUD5 -0.644

From the supplement of paper PMC11732987, “Enantioselective OTUD7B fragment discovery through chemoproteomics screening and high-throughput optimisation” (Communications Chemistry, 2025)
